Laboratory results: the supplement of paper PMC6555819

tested on: RARb homodimer (NR concentration 270 nM); assay: PBM binding z-score (relative to random genomic background probes); higher = stronger binding; sequences stand for … in GC…GCGATTGACAGCGTAGAATGAAGG
In short: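 Binding buffer was PBS pH 7.4 with 2% milk, 0.02% Triton X-100, 1 mM DTT, 0.2 mg/mL BSA and 0.4 mg/ml salmon testes DNA. In it, ligand-free nuclear receptor dimers were incubated 1 h on custom Agilent 4×180K protein-binding microarrays carrying double-stranded probes. Antibodies against each partner (one per run) detected binding, and z-scores were calculated against random background probes after regression normalization of scanned fluorescence.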

Row | Sequence | PBM binding z-score
1 | TCATATAGGTGATACAGGTGAAAGTCGGCATCTA | 1.08
2 | ACTAGTTGGTCAGCTGTGGTCACACACAATTCGG | 1.25
3 | GCTCGGAGGACAGGGTCAGAGCTTTGTCCGTAGA | 2.28
4 | AATACAGGGTCACTAGCCCAGAGTAGGTACGAAT | 2.95
5 | TAGCCTAGGGCATTGGGCCAGTATAGTACGCATC | 0.542
6 | TCTGCTAGGTCAACGATGGTCATCTAATCTGCTA | 3.5
7 | CCTCGGAGGACAACAGGAGGACAGAGCTGCCAGA | 1.1
8 | TAACCTAGGTCATGGGCCAGTATACCACGCGAAC | 3.63
9 | CGTCCATGGTCAGAGAGGTCAGTGAATGCCGAGT | 4.09
10 | CCGAGTAGGTTATGGGGCATTTAGGCAACGGTGA | 0.777
11 | TCTACCAGGCCAGAGGGTCACTCAAGAGGTACGG | 3
12 | AGAACGAGGGCAATGAGTTGATAGCACGGGTGGC | 0.844
13 | ACAGACAGGTGATGACGGTAACTCAGGCTATCAT | 0.213
14 | GCTCGGAGGACAAGGTCAGCGCTTTGTCCGTAGA | 3.72
15 | CAAATTAGGTCACAGAGGTCAAAGTCCGTGCGTA | 5.59
16 | ACAGACAGGTGATGAAGGTAACCCAGGCTATCAT | 0.672
17 | TTTTGTAGATCAGCAGGTTAAGAAAGCTGGCCAA | 0.145
18 | CGTCCAAGGTCAGAGTGGTCAGTGAATGCCGAGT | 3.83
19 | CGAACTAGGTCATTGCCAGGACAGTGAATAGTAA | 2.72
20 | ACTAGTTGGTCTGCTGAGGTCACACACAATTCGG | 3.79

Row | Sequence | PBM binding z-score
21 | ATCGAAAGGTCGACGTGAGTATAGAGAAAGGGAA | 2.07
22 | AATACAGGGTCATCGTAGGCCAAAGTACGCACAG | 3.71
23 | GCTGCTTGGTCAGGTTGGTCAGCTAACGGGTACG | 0.727
24 | TCTTGTAGATCAACAGGACGTTAAGAAAGATCGA | -0.694
25 | TATACAGGGTCCAAGGCCAGAGTACGAATGTCGA | 1.18
26 | TCTTGTAGATCAAGCAAGTTAAGAAAGCCTGAGT | -0.703
27 | GCTGCTAGGTCAGGTTGGTCAGCTACCGGGTACG | 2.79
28 | CGTCCAAGGTCAATGCTAGGTCATTGAAAGCATT | 4.92
29 | TCATATAGGTAAAACAGGTGAAAGTCGGCATCTA | 0.437
30 | AGACTGAGGTTATTAAGATCAGGGAATTGCGGTC | 0.996
31 | ATCGTAAGGTCGACGAGGTGAGTATACACCGTTT | 2.31
32 | CGTCCTAGGTCAGAGAGGTCAGTGAATGCCGAGT | 4.71
33 | CCTCGGAAGACAACAGGAGGTCAGAGCTGCCAGA | 2.77
34 | TAACCTAGGTCAGATCGGGCCAGTATACGCTATA | 2.52
35 | AATCAAAGTTCAGGACGAGGTAACGTAAAGCACG | 3.22
36 | CCGACTGGGGCAGAAAGGTTATCATACCATCCGG | 1.91
37 | CGAACTAGGTCATTGACAGGACAGTGCATAGTAA | 2.87
38 | TATACAGGGGCAAAGGCCAGAGTACGAATGTCGA | 1.74
39 | CGAACTAGGTCATTGACAGGACAGTGATTAGTAA | 2.83
40 | AGAACGAGGTTACCAAAGATCAGGGAAACGCTTG | 0.645
